Most compounds without a hit are left out; they make up all but 4.2% or so of the library.
ssDAF-12 act: S. stercoralis DAF-12 nuclear receptor activators, primary screen, cell-based, luminescence, HEK293, GRIP1 co-expression, lit1-tk-luc | HEK293 ssDAF-12/GRIP1 lit1-tk-luc reporter; % of 3 µM dafachronic acid response | Nuclear hormone receptor DAF-12 (Strongyloides stercoralis) | 370,000 tested, 1% active | activation, % at 6.8 µM;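 active = activation above the mean over all tested compounds plus 3 SD, cut at about 0.9% in these data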;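 note: 0% = DMSO-only wells and 100% = 3 µM delta7-dafachronic acid wells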
hcDAF12 agonist: H. contortus DAF-12 nuclear receptor activators, primary screen, cell-based, luminescence, HEK293, lit1-tk-luc reporter | activation, % at 6.8 µM | AID 652067, 2013 | HEK293 hcDAF-12 lit1-tk-luc reporter; 0% DMSO, 100% Δ7-dafachronic acid | 370,000 tested, 1.4% active;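 active = activation above the mean of all tested compounds plus 3 SD, cut at about 5.5% in these data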;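 note: 100% = response to 3 µM Δ7-dafachronic acid high control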
SMARCA2 activ: SMARCA2 (BRM) function activators, primary screen, cell-based, luminescence, high throughput; MG213 cells, MMTV-luciferase reporter, dexamethasone, overnight; activation, % at 9.1 µM; 370,000 tested, 1% active; in the data active = activation above about 7.8%;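 note: 0% = vehicle wells and 100% = reference activator wells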
hgDAF12 agonist: H. glycines DAF-12 receptor agonists, primary screen, cell-based, luminescence, HEK293, GAL4 fusion, UAS-luciferase. Nuclear hormone receptor DAF-12 (Heterodera glycines), GAL4 fusion. activation, % at 6.8 µM. HEK293 GAL4-hgDAF12 UAS-luciferase reporter, agonist luminescence; normalized to butyrate control. AID 687014, 2013. 370,000 tested, 1.8% active;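 active = activation above a cutoff set at the mean of all screened compounds plus 3 SD, cut at about 10% in these data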;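 note: 0% = DMSO wells and 100% = sodium butyrate wells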
DAX1 inh: DAX1 (NR0B1) inhibitors on StAR promoter, primary screen, cell-based, luminescence, SF-1 (NR5A1), full-length DAX-1. HEK293T StAR-luciferase reporter, SF-1/DAX-1 repression relief. inhibition, % at 6.8 µM. 370,000 tested, 1.1% active. AID 652010, 2013;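 active = inhibition above the mean over all tested compounds plus 3 SD, cut at about 3.6% in these data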;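 note: 0% = DAX-1 cells with DMSO and 100% = cells lacking DAX-1 with DMSO; higher inhibition means more luminescence from relief of DAX-1 repression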
SMARCA2 act conf: SMARCA2 (BRM) function activators, confirmation, cell-based, luminescence, triplicate. AID 652260, 2013. shares compounds with SMARCA2 activ. activation, % at 9.1 µM. MG213 cells, MMTV-luciferase with dexamethasone, overnight; MG213 cells expressing E1A, Rb sequestered; DMSO wells 0%, reference activator 100%. 3,500 tested, 30% active;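 active = activation above its plate's cutoff, the mean activation of tested wells plus 3 SD, cut at about 7.9% in these data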
GAL4-VP16 Luc: GAL4-VP16 luciferase reporter activation, counter-screen for SMARCA2 (BRM) activator project, cell-based, pG5luc, luminescence, high throughput | HEK293 GAL4-VP16 pG5luc reporter; scaled: DMSO wells 0%, SAHA wells 100% | shares compounds with SMARCA2 activ | activation, % at 9.1 µM | 3,500 tested, 41% active;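 active = activation above the solvent-only control well mean plus 3 SD, averaged across control plates, cut at about 5.2% in these data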
LXR ag: LXR agonists, Gal4 luciferase reporter, confirmation, counter-screen for hcDAF-12 agonist project, cell-based, luminescence, HEK293, H. contortus campaign; 3,400 tested, under 10 active; HEK293 Gal4-LXR tk-luc reporter, 24 h; normalized: DMSO 0%, positive control 100%; shares compounds with hcDAF12 agonist; AID 743027, 2013; activation, % at 6.8 µM;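 active = mean percent activation of the reporter above a cutoff set as the average over tested compounds plus their standard deviation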
Target sequence (P55055 whole entry, looked up, the tested form may be a part): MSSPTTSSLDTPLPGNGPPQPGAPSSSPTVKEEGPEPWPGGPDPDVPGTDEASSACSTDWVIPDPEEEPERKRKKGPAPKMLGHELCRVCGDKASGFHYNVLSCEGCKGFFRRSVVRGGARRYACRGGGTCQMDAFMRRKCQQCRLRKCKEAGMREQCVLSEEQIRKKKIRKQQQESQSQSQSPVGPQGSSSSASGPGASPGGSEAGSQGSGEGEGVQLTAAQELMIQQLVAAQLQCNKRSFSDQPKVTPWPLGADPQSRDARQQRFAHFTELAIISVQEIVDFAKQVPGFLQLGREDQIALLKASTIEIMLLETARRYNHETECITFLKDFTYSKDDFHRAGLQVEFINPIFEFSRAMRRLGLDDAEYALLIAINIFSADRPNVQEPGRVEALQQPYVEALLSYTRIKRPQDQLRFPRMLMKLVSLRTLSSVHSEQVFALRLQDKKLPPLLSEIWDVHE
hcDAF12 conf: H. contortus DAF-12 receptor agonists, confirmation, cell-based, luminescence, HEK293, lit1-tk-luc, triplicate; 3,400 tested, 61% active; shares compounds with hcDAF12 agonist; HEK293 hcDAF-12 lit1-tk-luc reporter; % of Δ7-dafachronic acid response; activation, % at 6.8 µM;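 active = mean activation across triplicate tests above the threshold derived from the earlier primary screen, cut at about 5.5% in these data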;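 note: 0% = DMSO only wells and 100% = 3 µM Δ7-dafachronic acid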
An asterisk follows results filed as active; nt = no result shown; ! = not active in a repeat.

SMILES	ssDAF-12 act	hcDAF12 agonist	SMARCA2 activ	hgDAF12 agonist	DAX1 inh	SMARCA2 act conf	GAL4-VP16 Luc	LXR ag	hcDAF12 conf
COc1ccc(C(=O)Cc2ccc3c(c2)OCO3)c(O)c1	1.4*	4	8.2*	9	3	1	8.9*	nt	nt
C[C@H](O)[C@@H]1C(=O)N2CCc3c([nH]c4c(-c5ccccc5)cccc34)[C@@H]2C[C@@H]1N(C)C(=O)Nc1cccc2ccccc12	-1	2	-1	-3	0	nt	nt	nt	nt
CCOc1ccc(NC(=O)c2nccnc2CO)cc1	-1	1	9.8*	10	2	4	9.8*	nt	nt
COc1ccc(OC)c(C(=O)c2coc3ccc(OC(C)=O)cc23)c1	-1	-1	1	-2	0	nt	nt	nt	nt
CCN(CC)CCn1nc2c3c(cccc3c1=O)-c1ccccc1-2	23*	11*	35*	-7	-3	72*	4	0	9.5*
CCOC(=O)COc1ccccc1C1Nc2ccccc2C(=O)N1c1cccc(Cl)c1 (stereo unspecified)	-1	2	8.2*	12*	3	7	6.0*	nt	nt
CC(=O)CC[C@H]1CC[C@]2(CCCN(C(=O)c3ccno3)C2)O1	-1	-2	1	-1	-1	nt	nt	nt	nt
Cn1c2ccc(Cl)cc2c2nc3ccccc3nc21	2.4*	8.8*	9.4*	12*	3	11*	3	0	8.5*
CCOC(=O)/C(C#N)=C/c1c[nH]c2ccccc12	0	9.0*	11*	7	0	5	4	0	5
Cc1cccc(NC(=O)c2ccc(-c3ccccc3[N+](=O)[O-])o2)c1	-2	-1	3	0	0	nt	nt	nt	nt
O=C(NCCCCc1ccccc1)c1ccc(Br)o1	-1	0	-2	0	0	nt	nt	nt	nt
O=[N+]([O-])c1cccnc1NCCc1c[nH]c2ccccc12	1.0*	3	8.8*	12*	1	13*	8.4*	nt	nt
O=C(COC(=O)CC1CCCC1)Nc1cc2c(cc1Cl)C(=O)c1ccccc1C2=O	0	9.1*	8.1*	7	3	8.6*	14*	1	6.1*
CN(C)c1oc(-c2ccccc2)nc1C#N	-1	-1	-3	1	-1	nt	nt	nt	nt
CCc1ccc(-n2nc3cc(C)c(N)cc3n2)cc1	4.1*	16*	11*	14*	3	5	13*	2	20*
CCCCCCCCCc1conc1C(=O)/C=C/c1oc2c(c1C)CCC(C)C2 (stereo unspecified)	-2	1	9.0*	-1	4	-7	0	nt	nt
CC(C)(C)/C(O)=C/c1nc2ccccc2[nH]c1=O	-1	1	-2	-2	0	nt	nt	nt	nt
CO[C@H]1CN(C)C(=O)c2ccc(NC(=O)C3CCC3)cc2OC[C@H](C)N(CC2CCCCC2)C[C@@H]1C	-1	1	-3	-1	0	nt	nt	nt	nt
COc1ccc(C(CNC(=O)Cc2cc(OC)c(OC)c(OC)c2)N2CCCC2)cc1 (stereo unspecified)	-1	1	-6	0	0	nt	nt	nt	nt
CCCCCCCCN1C(=O)[C@@H](CC(=O)NCCCOCCCC)C[C@@]2(C(=O)OC)C1=C[C@H](COCc1ccccc1)O[C@@H]2C	-2	1	0	3	-1	nt	nt	nt	nt
Cc1ccc(/C=C(\C#N)c2nc3ccccc3[nH]2)s1	0	5	10*	8	3	19*	11*	nt	nt
CCc1ccc(OCC(=O)Nc2ncn[nH]2)cc1	0	0	8.1*	7	1	11*	8.7*	nt	nt
Cc1cc(C)nc(SCc2ccc(C(=O)N/N=C/c3ccccn3)cc2)n1	-2	-2	-3	1	2	nt	nt	nt	nt
CCn1c(=O)c(C(=O)Nc2ccccc2)c(O)c2ccccc21	0	4	-1	2	0	nt	nt	nt	nt
C/C(=N\Nc1cccc([N+](=O)[O-])c1)c1cc(F)ccc1O	-1	0	7	4	-1	nt	nt	nt	nt
SMILES	ssDAF-12 act	hcDAF12 agonist	SMARCA2 activ	hgDAF12 agonist	DAX1 inh	SMARCA2 act conf	GAL4-VP16 Luc	LXR ag	hcDAF12 conf
CCC(=O)C1CCCN(C(=O)CCc2nnc(C3(c4ccc(Cl)cc4)CCC3)o2)C1 (stereo unspecified)	-1	3	8.8*	4	1	4	5.2*	nt	nt
COc1ccccc1Nc1nc(-c2cccs2)cs1	1.6*	8.2*	8.4*	10	2	5	7.4*	2	16*
CC(=O)CC[C@@H]1CC[C@]2(CCCN(C(=O)C3CCCCC3)C2)O1	0	1	-3	2	0	nt	nt	nt	nt
C=CCS/C(N)=N\N=C\c1c(O)ccc2ccccc12	1.9*	14*	12*	17*	3	12*	8.7*	1	11*
Cc1ccc(NC(=O)N2CCc3ccccc3C2)cc1	1	7.4*	8.9*	8	1	5	8.5*	1	6.7*
C=CCn1c(SCC(=O)Nc2ccc(-c3nc4ccc(C)cc4s3)cc2)nnc1-c1ccncc1	-1	7.0*	8.9*	13*	2	5	9.2*	0	2
COc1cccc(CC(=O)Nc2ccc(S(=O)(=O)Nc3nccs3)cc2)c1	-1	-2	8.4*	-1	1	-2	2	nt	nt
CSCCC(C(=O)Nc1c(C)cccc1C)n1c(-c2cnc(C)cn2)nc2ccccc21 (stereo unspecified)	-1	-1	-1	0	0	nt	nt	nt	nt
Cn1c(SCC2CCC2)nnc1-c1ccco1	-1	2	2	8	-1	nt	nt	nt	nt
Cc1ccc(Nc2nc(N)nc(CN3CCN(C(=O)c4ccco4)CC3)n2)cc1Cl	-2	-1	8.5*	-1	0	1	1	nt	nt
